# High-throughput results from PubChem BioAssay.
# Giardia FBPA inh: Giardia lamblia aldolase inhibition; actives 0.71% (n = 290,000); Potency, µM (titrated, usually from 59.6 µM), for the others: at the top dose activity, negative = inhibition, usual class: inhibitors; purified Giardia FBPA; AID 2451; A8B2U2; also: potency is read from the fitted curve at half-maximal effect; % is scaled to controls: 0 for no effect and ±100 for the full control effect; nearly all actives have a fitted effect of over 55% in size
# Target sequence (A8B2U2 whole entry, looked up): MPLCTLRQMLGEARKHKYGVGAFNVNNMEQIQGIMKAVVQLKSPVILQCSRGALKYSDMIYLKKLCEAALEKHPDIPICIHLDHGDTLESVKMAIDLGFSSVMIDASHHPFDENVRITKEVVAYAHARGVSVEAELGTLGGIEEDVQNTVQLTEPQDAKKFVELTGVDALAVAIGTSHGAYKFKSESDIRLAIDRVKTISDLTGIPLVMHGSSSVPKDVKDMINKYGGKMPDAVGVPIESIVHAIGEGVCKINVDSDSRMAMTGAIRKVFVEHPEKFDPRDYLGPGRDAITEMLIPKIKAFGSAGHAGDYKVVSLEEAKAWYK
#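 Giardia FBPA (40 nM reagent) was preincubated 10 min at RT with compound (up to 57.5 uM final), then substrate plus GAPDH/TPI/NAD/arsenate coupling system with diaphorase/resazurin was added; resorufin fluorescence (525/598 nm) was read after 20 min.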
# Pf growth 96h: P. falciparum growth inhibition at 96 hour, primary screen for plastid delayed-death inhibitors. P. falciparum luciferase reporter growth, 96 h. actives 6.9% (n = 320,000). Potency, µM (series often up to 28.7 µM), for inactives: at the highest dose activity change, negative = inhibition, usual class: inhibitors. AID 504834; also: potency is read from the fitted curve at half-maximal effect; % is scaled to controls: 0 for no effect and ±100 for the full control effect
#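 Erythrocytes infected with luciferase-expressing P. falciparum were dispensed at 2% hematocrit and 0.05% parasitemia (final), then incubated with compounds 96 hours at 37 C in 5% CO2. Luminescence after detection reagent addition reported growth.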
# Shiga inhibitor: blocks Shiga toxin action in Vero cells; Vero cells, Shiga toxin protein synthesis inhibition reporter; inhibition, % at 38.7 µM; actives 9.2% (n = 290,000); in the data active = inhibition mostly above about 28%, no sharp cut-off; inactive = mostly below about 43%; also: 0% is about no effect
# NS1 function inh: blocks influenza NS1 protein function. actives 0.4% (n = 270,000). Potency, µM (highest dose often 46.1 µM), for inactives: top-dose activity, positive = more growth; calls by dose curve; also: potency is read from the fitted curve at half-maximal effect; actives are rising curves; nearly all actives have a fitted effect of over 50% in size
#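 A cell-based growth assay was used: compounds that relieve NS1-induced slow growth of budding yeast raise OD600. Assay medium was yeast nitrogen base with ammonium sulphate and -URA supplement, pH 6.0, with 2% galactose.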
# CHX counter: counter-screen for Shiga toxin inhibitors: cycloheximide protein synthesis inhibition; cell reporter, cycloheximide protein synthesis inhibition counterscreen; max response, %; actives 12% (n = 300,000); AID 2314; in the data active = max response mostly above about 13%, no sharp cut-off; inactive = mostly below about 14%; also: read at 38.3 µM for the half of the compounds with a filed dose; 0% is about no effect
# Pf growth 48h: inhibits P. falciparum growth in the first generation, 48 h. AID 504832. P. falciparum luciferase growth in erythrocytes, 48 h. actives 5.9% (n = 310,000). Potency, µM (top dose mostly 28.7 µM), for inactives: top-dose activity change, negative = inhibition, hits mostly inhibitors; also: potency is read from the fitted curve at half-maximal effect; % is scaled to controls: 0 for no effect and ±100 for the full control effect
#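 Firefly luciferase activity from engineered P. falciparum reports growth; inhibitors lower the luminescent signal. Cultures contained 2% hematocrit erythrocytes at 0.1% final parasitemia.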
# * marks the source's active call; other numbers are inactive results; i = inactive; u = inconclusive; x = no result given; [ ] = dose if it differs, or a comment. Compounds with a hit are over-represented: about 21% of the library has one in this group of screens. Unless noted, calls follow the shape of the dose curve; as a rule, active = well fitted curve in the direction sought with a large enough effect; inconclusive = small, poorly fitted or top-dose-only effect, or another doubt; inactive = no such curve, though single readings can be large; an effect the other way counts as inactive or inconclusive.
SMILES,Giardia FBPA inh,Pf growth 96h,Shiga inhibitor,NS1 function inh,CHX counter,Pf growth 48h
COc1ccccc1C(=O)C1CCCN(C(=O)c2ccccn2)C1 (configuration not stated),-2%,u,2,2%,7,17%
CNCCOc1ccc(Cl)c(Cl)c1,u,-12%,16,1%,-2,8%
COc1ccc(C(=O)Nc2ccc(S(=O)(=O)N3CCCCC3)cc2)cc1OC,-1%,36%,-6,-46%,-1,-21%
Cc1nn(C)cc1/C=C/C(=O)c1ccccc1,4%,x,65*,-101%,28*,159%
O=C(O)CC1(CC(=O)Nc2ccc3c(c2)OCCCO3)CCCCC1,-1%,31%,3,0%,2,22%
Cc1cc2nc(-c3ccc[nH]c3=O)[nH]c2cc1C,7%,146%,-15,-5%,-5,-13%
COc1ccc(C2=NS(=O)(=O)N(C)C(C(=O)N(C)Cc3ccccc3)=C2)cc1OC,-7%,0%,-5,17%,-1,-23%
Cc1ccccc1OCCn1ccnc1,u,u,-4,-7%,38*,8%
O=C(C1CCCN(Cc2ccc(Br)cc2)C1)N1CCCCC1 (configuration not stated),u,29%,-1,-1%,-4,-9%[0.00184 µM]
CCc1ccc2nc(N3CCC(C(=O)N4CCC5(CC4)OCCO5)CC3)sc2c1,7%,u,131*,x,58*,60%
NC(=O)c1ccc(Oc2ncc(C(F)(F)F)cc2Cl)cc1,4%,16%,28,x,25,u
O=C(c1ccccc1)N1N=C(c2ccccc2)CC1c1ccccc1O (configuration not stated),-10%,-6%[5.75 µM],-7,0%,-5,u
CC(=O)N(/N=C1\Sc2ccccc2C1=O)c1ccc(C)cc1C,0%,i,121*,4%,59*,-17%
C/C(=N\NC(=O)c1ccc(Cl)cc1)c1ccccn1,-7%,-42%,85*,-115%,40*,u
CCc1cccc2c(C(=O)COC(=O)/C=C/c3ccccc3OC)c[nH]c12,3%,13µM*,20,16%,-1,u
CCOC(=O)c1nc(-c2ccccc2)sc1C(C)=O,3%,23%,15,0%,20*,40%
Cc1cccc(-c2nn(C(=S)Nc3ccccc3)cc2-c2ccnc3ccccc23)n1,-28%,x,2,x,14,x
Cc1ccc(SC[C@H](CC(C)C)N2CCN(CCc3ccccc3)CCC2=O)cc1,-2%,u,43*,-37%,52*,u
CCOc1ccc2nc(NS(=O)(=O)c3ccc(NC(C)=O)cc3)sc2c1,14%,2%,25,1%,1,91%
Cc1cc(C(=O)c2ccccc2)c(NC(=O)CN2CCOCC2)s1,1%,30%,-7,-2%,-1,12%
CCCc1cc(C(=O)Nc2cccc(C(C)=O)c2)no1,-5%,u,67*,0%,31*,x
CCCC(c1nnnn1C(C)(C)CC)N(CCCO)Cc1cc2cc(C)cc(C)c2[nH]c1=O (configuration not stated),-21%,u,-8,-4%,-1,u
C=CCNc1nc(Nc2ccc(-c3nc4ccccc4o3)cc2)nc(N2CCOCC2)n1,8%,4.7µM*,24,25%,6,x
Cc1cccc(C(=O)NCC2CCCO2)c1 (configuration not stated),3%,-109%,30,3%,11,19%
CC(C)Oc1ccc(-c2cc(C(=O)NCCN3CCOCC3)c3ccccc3n2)cc1,x,31%,61,-1%,30*,2.3µM*
CC(C)(C)c1csc(NC(=O)Cc2ccc(S(=O)(=O)N3CCOCC3)s2)n1,x,10µM*,x,x,x,u
CCOC(C[n+]1c(-c2ccccc2)cc(C)cc1-c1ccccc1)OCC,x,1.5µM*,x,x,x,1.5µM*
Cc1c(C(=O)Nc2nc3ccccc3[nH]2)oc2c(Cl)cccc12,18%,u,76*,13%,32*,u
CCCC1=NN2C(=N)/C(=C\c3cc(C)n(Cc4ccccc4)c3C)C(=O)N=C2S1,20%,32%,3,-2%,-1,12%
